Source: PubChem BioAssay
Activity calls are given as the source filed them. Unless noted, how the calls were made is not given here.

What was measured:
[1] = HepG2 liver cancer cell viability effects, profiling panel, resazurin fluorescence, 24 h, PK04 Diversity Set (AID 1172); conditions: higher = more signal
[2] = basal S. cerevisiae growth modulation, no modifier, primary screen, OD600, strain BY4716, 24 h, basal condition (AID 1173); conditions: OD600, 24 h, higher = more signal, called active from +8 up or from −8 down
[3] = MM1S myeloma cell viability, profiling panel, resazurin fluorescence, basal, 24 h, PK04 Diversity Set (AID 1174); conditions: higher = more signal, called active from +8 up or from −8 down;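 further: MM1S multiple myeloma cell line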
[4] = target: Dihydroorotate dehydrogenase (quinone), mitochondrial (Plasmodium falciparum (isolate 3D7)) (UniProt Q08210); assay: PfDHODH enzyme inhibitors, primary screen, biochemical, C-terminal His tag, absorbance 600 nm (AID 1175); conditions: DCIP absorbance 600 nm, higher = more signal, called active from +8 up or from −8 down;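 further: recombinant parasite enzyme with a five histidine tag at its C terminus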
[5] = P. aeruginosa biofilm formation inhibitors, primary screen, strain PAO1, LB-PBS medium, absorbance 600 nm (AID 1176); conditions: P. aeruginosa PAO1 growth/biofilm, A600, 12 h; higher = more signal
[6] = S. cerevisiae RM11-1a growth modifiers, primary screen, strain RM11-1a, OD600, basal, 24 h (AID 1177); conditions: OD600, 24 h, higher = more signal, called active from +8 up or from −8 down;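 further: cultures grown under basal conditions with no added stressor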
[7] = E. coli acrAB mutant growth effects, primary screen, E. coli filamentation inducers, strain DRC39, OD650, 24 h (AID 1178); conditions: higher = more signal, called active from +8 up or from −8 down;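 further: growth measured as culture turbidity by optical density at 650 nm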
[8] = E. coli acrAB mutant growth effects, primary screen, E. coli filamentation inducers, strain DRC39, OD650, 48 h (AID 1179);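 further: screen aims at cell division blockers that make cells filament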; conditions: E. coli DRC39 delta-acrAB growth, higher = more signal, called active from +8 up or from −8 down
[9] = RPMI8226 myeloma cell viability, profiling panel, resazurin fluorescence, basal, 24 h, PK04 Diversity Set (AID 1180); conditions: higher = more signal;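 further: RPMI8826 multiple myeloma cell line at 5000 cells per well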
[10] = target: E3 ubiquitin-protein ligase XIAP (Homo sapiens) (UniProt P98170); assay: XIAP binders, primary screen, biophysical, small-molecule microarray, fluorescence 635 nm (AID 1181); conditions: small-molecule microarray binding, higher = more signal;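 further: score merges 667 nm emission and signal to noise over triplicate slides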
[11] = system: XIP peptide (Xip251-270) binding; assay: small-molecule binders of XIP peptide, primary screen, biochemical, small-molecule microarray, fluorescence 635/667 nm, 0.1 µg/mL protein (AID 1182); conditions: fluorescent protein binding, 635 nm, higher = more signal, called active from +8 up or from −8 down
XIP peptide (Xip251-270) = assay: small-molecule binders of XIP peptide, primary screen, biochemical, small-molecule microarray, fluorescence 635/667 nm, 0.5 µg/mL protein (AID 1183); conditions: small-molecule microarray binding, fluorescence 635 nm; higher = more signal
[12] = Plasmodium falciparum growth inhibition, primary screen, strain 3D7, DAPI fluorescence, 100 nL (AID 1184);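 further: parasites grown inside human red blood cells in medium with human serum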; conditions: P. falciparum 3D7 growth, 3 d, higher = more signal
[13] = target: Homeobox protein Hox-A13 (Mus musculus) (UniProt Q62424); assay: inhibitors of HoxA13-DNA binding, primary screen, biochemical, fluorescence polarization, labeled oligonucleotide (AID 1185); conditions: 15 min, higher = more signal, called active from +8 up or from −8 down
Sequence of Homeobox protein Hox-A13 (Mus musculus) (Q62424 whole entry, looked up): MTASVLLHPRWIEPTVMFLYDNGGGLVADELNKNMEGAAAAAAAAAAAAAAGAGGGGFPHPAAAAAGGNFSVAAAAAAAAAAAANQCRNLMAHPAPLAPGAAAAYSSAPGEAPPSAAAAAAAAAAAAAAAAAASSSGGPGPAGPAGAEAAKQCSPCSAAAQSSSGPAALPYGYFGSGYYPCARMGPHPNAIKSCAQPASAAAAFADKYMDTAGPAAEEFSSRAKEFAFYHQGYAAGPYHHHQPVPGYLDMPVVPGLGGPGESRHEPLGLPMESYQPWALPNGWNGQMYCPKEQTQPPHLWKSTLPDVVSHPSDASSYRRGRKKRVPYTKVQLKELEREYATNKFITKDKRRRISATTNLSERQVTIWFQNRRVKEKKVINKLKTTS

Sequence of Dihydroorotate dehydrogenase (quinone), mitochondrial (Plasmodium falciparum (isolate 3D7)) (Q08210 whole entry, looked up): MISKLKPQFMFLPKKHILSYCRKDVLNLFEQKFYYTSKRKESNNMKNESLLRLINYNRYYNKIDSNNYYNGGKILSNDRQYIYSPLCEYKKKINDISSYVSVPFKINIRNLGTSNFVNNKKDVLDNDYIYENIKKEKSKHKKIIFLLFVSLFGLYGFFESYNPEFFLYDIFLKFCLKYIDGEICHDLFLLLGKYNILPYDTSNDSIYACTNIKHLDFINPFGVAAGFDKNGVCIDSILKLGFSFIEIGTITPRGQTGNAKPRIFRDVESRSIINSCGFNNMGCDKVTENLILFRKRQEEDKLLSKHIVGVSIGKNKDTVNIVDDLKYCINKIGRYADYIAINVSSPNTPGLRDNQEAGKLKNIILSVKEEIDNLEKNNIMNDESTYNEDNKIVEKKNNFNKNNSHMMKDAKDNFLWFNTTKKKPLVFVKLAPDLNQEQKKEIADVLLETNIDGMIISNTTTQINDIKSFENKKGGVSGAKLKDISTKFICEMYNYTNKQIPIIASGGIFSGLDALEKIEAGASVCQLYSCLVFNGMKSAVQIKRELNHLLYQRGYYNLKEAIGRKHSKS
Sequence of E3 ubiquitin-protein ligase XIAP (Homo sapiens) (P98170 whole entry, looked up): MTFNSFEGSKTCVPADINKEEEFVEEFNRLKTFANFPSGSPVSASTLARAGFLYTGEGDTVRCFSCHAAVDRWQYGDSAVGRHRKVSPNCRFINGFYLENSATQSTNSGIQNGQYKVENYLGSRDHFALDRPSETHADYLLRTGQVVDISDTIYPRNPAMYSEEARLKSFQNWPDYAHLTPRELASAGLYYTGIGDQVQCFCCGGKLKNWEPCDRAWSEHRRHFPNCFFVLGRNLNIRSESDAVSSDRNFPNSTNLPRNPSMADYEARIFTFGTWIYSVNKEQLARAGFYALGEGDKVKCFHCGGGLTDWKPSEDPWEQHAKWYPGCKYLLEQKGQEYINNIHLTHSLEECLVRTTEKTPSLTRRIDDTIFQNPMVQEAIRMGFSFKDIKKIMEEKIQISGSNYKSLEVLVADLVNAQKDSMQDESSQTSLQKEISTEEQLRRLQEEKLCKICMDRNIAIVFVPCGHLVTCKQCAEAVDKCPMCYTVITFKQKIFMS

Row | SMILES | z-score [1] | z-score [2] | z-score [3] | composite z-score [4] | z-score [5] | z-score [6] | z-score [7] | z-score [8] | z-score [9] | composite z-score [10] | composite z-score [11] | composite z-score (XIP peptide (Xip251-270)) | z-score [12] | z-score [13]
1 | CCN1C(=O)[C@H]2[C@H]3[C@H](O)[C@H](O)CC(=NO[C@H](C)c4cn([C@@H]5COC[C@H]5O)nn4)[C@@H]3CC[C@H]2C1=O | -1.28 | 1.15 (inactive) | -0.917 (inactive) | 0.871 (inactive) | 1.46 (inactive) | 0.539 (inactive) | 0.319 (inactive) | -0.787 (inactive) | -0.767 | -0.124 | 0.0118 (inactive) | -0.629 | 0.202 | -0.803 (inactive)
2 | CCN1C(=O)[C@H]2[C@H]3[C@H](O)[C@H](O)CC(=NO[C@@H]4O[C@H](COC(C)=O)[C@@H](OC(C)=O)[C@H](OC(C)=O)[C@H]4OC(C)=O)[C@@H]3CC[C@H]2C1=O | -1.15 | 0.902 (inactive) | -0.974 (inactive) | -0.0673 (inactive) | -0.136 (inactive) | 0.164 (inactive) | 1.22 (inactive) | 1.44 (inactive) | -1.03 | 1.92 | 0.369 (inactive) | -0.191 | 1.87 | -1.75 (inactive)
3 | CCCCOC(OCCCC)C(O)CSc1ccc2ccccc2c1 (centres undefined) | -0.879 | -2.07 (inactive) | -1.99 (inactive) | -0.161 (inactive) | 0.344 (inactive) | 0.363 (inactive) | 0.872 (inactive) | 1.01 (inactive) | -1.37 | 0.0506 | 0.115 (inactive) | 0.198 | 0.609 | -3.85 (inactive)
4 | CCOC(=O)[C@H](CC(C)C)NC(=O)CCC1CC(OC(=O)NCCc2ccc(F)cc2)CC2(CCCC(COC(=O)NCc3cccc(C(F)(F)F)c3)O2)O1 (some centres undefined) | 0.0989 | 0.924 (inactive) | 0.0492 (inactive) | 0.324 (inactive) | 0.672 (inactive) | 0.924 (inactive) | 0.687 (inactive) | 0.0609 (inactive) | 0.15 | -0.383 | -0.0296 (inactive) | 0.575 | -0.748 | -6.52 (inactive)
5 | C[C@]12CCC3c4ccc(OCC5CO5)cc4CCC3C1CC[C@@H]2O (some centres undefined) | 0.689 | -3.59 (inactive) | 0.383 (inactive) | -0.187 (inactive) | 0.52 (inactive) | 1.27 (inactive) | -0.424 (inactive) | -0.431 (inactive) | 1.68 | -0.148 | 0.504 (inactive) | 0.0249 | 0.0788 | -2.47 (inactive)
6 | CCN(CC)CC(O)CN1CCCCc2nc(C)c(C)cc21 (centres undefined) | -0.148 | -0.571 (inactive) | 0.423 (inactive) | -2.78 (inactive) | 0.711 (inactive) | -1.48 (inactive) | 0.721 (inactive) | 0.0142 (inactive) | 0.259 | -0.271 | -0.344 (inactive) | -0.136 | 0.694 | -1.17 (inactive)
7 | CCN1C(=O)[C@H]2[C@H]3[C@H](O)[C@H](O)CC(=NOC(C)CN4CCCc5nc(C)c(C)cc54)[C@@H]3CC[C@H]2C1=O (some centres undefined) | -1.01 | -0.0189 (inactive) | -2 (inactive) | 0.988 (inactive) | -0.112 (inactive) | 0.49 (inactive) | 0.836 (inactive) | 0.583 (inactive) | -2.01 | 0.109 | 0.302 (inactive) | 0.148 | 0.393 | -10.2 (active)
8 | O=C1C=C[C@@H](O)[C@@H]2[C@@H]3C(=O)N(c4cccc(Oc5ccccc5)c4)C(=O)[C@@H]3CC[C@@H]12 | -0.553 | -1.82 (inactive) | -0.136 (inactive) | -2.96 (inactive) | 0.188 (inactive) | -0.518 (inactive) | 0.318 (inactive) | -1.71 (inactive) | 0.088 | 0.242 | -0.0205 (inactive) | 0.528 | -1.46 | -0.827 (inactive)
9 | CC(CCN1CCc2nc(-c3ccccc3)c(-c3ccccc3)cc2C1)=NO[C@H](C)c1cn([C@H](CO)Cc2ccccc2)nn1 | -0.391 | -1.74 (inactive) | 0.474 (inactive) | -1.38 (inactive) | 0.593 (inactive) | -0.222 (inactive) | -0.424 (inactive) | -1.95 (inactive) | 0.2 | -0.156 | 0.899 (inactive) | 0.529 | -0.618 | -5.22 (inactive)
10 | CO[C@H]1C[C@@H]2C[C@H](O)CC(CC(=O)O[C@@H](C=CCC(C)C)C[C@@H]3CC[C@H](C)[C@@H](C1)O3)O2 | -0.37 | -1.47 (inactive) | -0.0942 (inactive) | -0.928 (inactive) | -0.139 (inactive) | -1.65 (inactive) | -0.033 (inactive) | -0.394 (inactive) | -0.384 | 0.0256 | -0.199 (inactive) | 0.142 | -0.825 | -0.952 (inactive)
11 | O=C1[C@H]2[C@H]3[C@H](O)[C@H](O)CC(=NO[C@@H]4O[C@H](CO)[C@@H](O)[C@H](O)[C@H]4O)[C@@H]3CC[C@H]2C(=O)N1C[C@@H]1CCCO1 | -0.0979 | -2.29 (inactive) | -0.589 (inactive) | -2.39 (inactive) | -0.589 (inactive) | -0.633 (inactive) | 0.564 (inactive) | 0.172 (inactive) | 0.062 | -0.152 | 0.357 (inactive) | 0.385 | -1.49 | -0.192 (inactive)
12 | CC(CCC(=O)OC[C@H]1O[C@H](C#Cc2ccccc2)C=C[C@@H]1Oc1ccc(C)cc1)=NO[C@@H](C)c1cc(-c2c(C)cc(C)cc2C)no1 | -0.53 | 0.0942 (inactive) | 0.281 (inactive) | 1.04 (inactive) | -0.798 (inactive) | 0.333 (inactive) | -0.135 (inactive) | 0.213 (inactive) | 0.838 | -0.102 | 0.0185 (inactive) | -0.333 | -1.36 | -1.88 (inactive)
13 | CCOC(=O)CCN1C(=O)[C@H]2[C@H]3[C@H](O)[C@H](O)CC(=NO[C@@H]4O[C@H](CO)[C@@H](O)[C@H](O)[C@H]4O)[C@H]3CC[C@H]2C1=O | -0.228 | 0.87 (inactive) | -0.433 (inactive) | 0.29 (inactive) | -0.483 (inactive) | -0.402 (inactive) | -0.739 (inactive) | -0.0907 (inactive) | -0.162 | 0.106 | 0.234 (inactive) | 0.405 | 0.209 | -0.139 (inactive)
14 | Cc1cc(C)c(-c2cc([C@H](C)ON=C[C@@H](C)[C@H](OCc3ccccc3)C(C)C)on2)c(C)c1 | -0.811 | 0.462 (inactive) | -0.258 (inactive) | -0.382 (inactive) | -0.23 (inactive) | 0.255 (inactive) | 0.262 (inactive) | 0.336 (inactive) | -0.522 | 0.02 | -0.0022 (inactive) | -0.291 | -0.317 | -0.415 (inactive)
15 | O=C1[C@H]2[C@H]3[C@H](O)[C@H](O)CC(=NOCc4ccccc4)[C@H]3CC[C@H]2C(=O)N1C1CCCCC1 | -0.483 | -0.149 (inactive) | -0.99 (inactive) | 0.0894 (inactive) | 0.377 (inactive) | -0.373 (inactive) | -0.157 (inactive) | -0.414 (inactive) | -1.83 | 0.237 | 0.288 (inactive) | 0.714 | -0.369 | 0.449 (inactive)
16 | C[C@H]1C=CCC(=O)OC[C@H](C)C(=O)N2CCC[C@H]2C(=O)OC1 | 0.976 | -0.18 (inactive) | -0.0106 (inactive) | -0.441 (inactive) | -0.455 (inactive) | 0.73 (inactive) | 0.0678 (inactive) | 0.205 (inactive) | 0.818 | -0.102 | 0.23 (inactive) | 0.476 | 0.878 | -0.266 (inactive)
17 | CCOC(=O)[C@H](CC(C)C)NC(=O)CCC1CC(OC(=O)NCc2ccc3c(c2)OCO3)CC2(CCCC(COC(=O)NCCOc3ccccc3)O2)O1 (some centres undefined) | -0.167 | 0.592 (inactive) | 0.691 (inactive) | 0.0657 (inactive) | -0.564 (inactive) | 1.21 (inactive) | -0.0466 (inactive) | -0.875 (inactive) | 0.632 | 0.154 | 0.24 (inactive) | 0.368 | -1.87 | -6.24 (inactive)
18 | COc1ccc(O[C@H]2C=C[C@@H](c3ccccc3)O[C@@H]2CON=C(C)CCN2CCCc3nc(C)c(C)cc32)cc1 | 0.165 | -0.855 (inactive) | -0.662 (inactive) | -0.752 (inactive) | 0.699 (inactive) | -0.351 (inactive) | -0.321 (inactive) | -0.112 (inactive) | -0.164 | 2.22 | 0.301 (inactive) | 0.693 | -1.96 | -4.5 (inactive)
19 | O=C1[C@H]2[C@H]3[C@H](O)[C@H](O)CC(=NOC[C@@H](O)COCc4ccco4)[C@@H]3CC[C@H]2C(=O)N1c1cccc(Oc2ccccc2)c1 | 0.928 | -0.378 (inactive) | 0.25 (inactive) | 0.295 (inactive) | -0.389 (inactive) | -1 (inactive) | -0.25 (inactive) | -1.28 (inactive) | 0.0789 | 0.1 | 0.2 (inactive) | -0.344 | 0.48 | -5.57 (inactive)
20 | O=C1C2=CC[C@H]3C(=O)N(c4ccc(F)cc4F)C(=O)[C@H]3[C@H]2[C@H](O)[C@@H]2O[C@H]12 | 0.0059 | -0.448 (inactive) | -0.874 (inactive) | -0.166 (inactive) | -0.307 (inactive) | -0.592 (inactive) | -0.401 (inactive) | -0.0889 (inactive) | -0.035 | 0.104 | -0.196 (inactive) | 0.167 | 0.569 | -0.318 (inactive)
21 | C[C@@H]1CC[C@@H](C(=O)O)N[C@H]1c1cccc(N2CCOCC2)c1 | 0.764 | -1.62 (inactive) | 0.7 (inactive) | 0.18 (inactive) | 0.143 (inactive) | -0.206 (inactive) | 1.32 (inactive) | 1.13 (inactive) | 0.198 | 0.13 | -0.315 (inactive) | -0.135 | 0.818 | 0.167 (inactive)
